From PubChem BioAssay AID1851 (National Center for Advancing Translational Sciences (NCATS), 2009)
Where “and” joins values, the source holds several entries; their conditions need not be identical. Equal entries are not always repeated. Hit rate of the full screen: of about 16,000 compounds, about 5,100 (32%) were called active. About 25% were inconclusive and are not listed. The list shows a part of the results. Unmarked numbers belong to inactive results. Calls follow the shape of the dose curve; as a rule, active = well fitted curve in the direction sought with a large enough effect; inconclusive = small, poorly fitted or top-dose-only effect, or effect the other way; inactive = no such curve, though single readings can be large or run the other way.

Molecular target: Cytochrome P450 3A4 (Homo sapiens) (UniProt P08684)
Assay: Cytochrome panel assay with activity outcomes
Conditions: recombinant CYP, pro-luciferin dealkylation, luminescence, p450-cyp3a4; series mostly up to 57.1 µM; activity, negative = inhibition: at the top concentration
% is scaled to controls: 0 for no effect and ±100 for the full control effect.

Chain of Cytochrome P450 3A4 (Homo sapiens) (P08684 whole entry, looked up): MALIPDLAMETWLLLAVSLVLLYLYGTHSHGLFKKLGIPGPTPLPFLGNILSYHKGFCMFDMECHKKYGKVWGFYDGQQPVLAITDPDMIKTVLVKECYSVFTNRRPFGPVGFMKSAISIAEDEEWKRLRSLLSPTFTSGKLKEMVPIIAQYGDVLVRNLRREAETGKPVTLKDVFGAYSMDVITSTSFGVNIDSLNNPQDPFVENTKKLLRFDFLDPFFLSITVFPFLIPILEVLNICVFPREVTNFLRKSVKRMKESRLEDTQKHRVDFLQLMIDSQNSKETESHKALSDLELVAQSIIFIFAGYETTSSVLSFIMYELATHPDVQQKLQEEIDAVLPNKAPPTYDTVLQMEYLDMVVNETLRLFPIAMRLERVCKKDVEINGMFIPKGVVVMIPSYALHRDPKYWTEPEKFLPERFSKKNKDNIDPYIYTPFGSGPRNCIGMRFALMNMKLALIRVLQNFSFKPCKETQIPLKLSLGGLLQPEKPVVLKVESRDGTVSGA

SMILES | AC50 | activity, negative = inhibition
Cc1noc(C)c1-c1ccc2ncnc(N3CCOCC3)c2c1 | 31.6 µM (active) | –
O=C(NCc1cccnc1)/C(=C/c1ccc(-c2cccc(Cl)c2)o1)S(=O)(=O)c1ccccc1 | 0.501 µM (active) | –
Cn1c(=O)[nH]c(=O)c2c1nc(CN(Cc1ccccc1)Cc1ccccc1)n2CCN1CCOCC1 | 4.47 µM (active) | –
Cc1cc2nc3[nH]c4c(Cl)cc(Cl)cc4c3nc2cc1C | – | -18.7% [at 11.4 µM]
COc1ccccc1-c1cc(NCc2cccnc2)ncn1 | 5.01 µM (active) | –
COc1cccc(Cn2c(=O)c(CCc3ccccc3)nc3cnc(OC)nc32)c1 | 2.51 µM (active) | –
O=C1c2ccc3c4c(ccc(c24)C(=O)N1c1ccc2ccccc2c1)CC3 | – | -10.2%
C#CCCCO/N=C1/C[C@@H](O)[C@@H](O)[C@@H]2[C@@H]3C(=O)N(Cc4ccccc4)C(=O)[C@H]3CC[C@H]12 | 3.98 µM (active) | –
Cc1cccn2c(=O)c(C=NCc3ccco3)c(Nc3ccc(SC(F)F)cc3)nc12 | inactive | –
Nc1ccc(C(=O)NCC(=O)O)cc1 | – | -3.58% [at 25.6 µM]
c1ccc(-n2ncc3c(NCCCN4CCOCC4)ncnc32)cc1 | – | -19.7%
CC1(C)CC2(CC(c3cccs3)c3cc(Cl)c(O)cc3O2)NC(=S)N1 (stereo not drawn) | – | -22.1% [at 2.29 µM]
Cc1nc2c(ccc3nc(NC(=O)c4ccc5c(c4)OCCO5)sc32)s1 | 6.31 µM (active) | –
CNc1nc(-c2ccccc2C(F)(F)F)nc2ccccc12 | – | -26.2%
O=C1C[C@@H](O)[C@@H](O)[C@H]2[C@@H]3C(=O)N(c4cccc(Oc5ccccc5)c4)C(=O)[C@@H]3CC[C@H]12 | – | -19.7% [at 11.4 µM] and -7.2% [at 11.4 µM]
O=c1nc(-c2ccccc2)cc(C(F)(F)F)[nH]1 | – | 6.38%
CCOC(=O)[C@H](N)/C=C(\C)CP(=O)(O)O | – | -11.1%
Cc1oc(-c2ccccc2F)nc1CSCC(=O)NCc1ccc2c(c1)OCO2 | 1 µM (active) | –
O=C(c1ccncc1)N1CCC2(CC1)CCN(c1ncccn1)CC2 | – | -21.7%
O=S(=O)(c1cccc(-c2nnc(-c3ccc(Br)cc3)o2)c1)N1CCCCCC1 | 3.55 µM (active) | –
Cc1cc(NC(=O)c2c([N+](=O)[O-])c(C)nn2C)no1 | – | -9.64%
CS(=O)(=O)N1CCC2(CCN(Cc3nccs3)CC2)CC1 | – | -3.65%
CC(c1ccc(Cl)cc1)n1c(-c2ccc3ccccc3n2)n[nH]c1=S (stereo not drawn) | 7.94 µM (active) | –
O=C(c1ccncc1)N1CCC[C@@]2(CCN(c3ccccc3)C2)C1 | 3.16 µM (active) | –

SMILES | AC50 | activity, negative = inhibition
CCC1CC(CSc2ncn[nH]2)OC1=O (stereo not drawn) | – | -23.1%
COc1cc(C=O)ccc1OCCCOc1ccccc1C(=O)O | – | -6.53%
C[N+](C)([O-])CCC=C1c2ccccc2CCc2ccccc21 | 1.26 µM (active) | –
COc1cccc(Cn2c(=O)c(CCc3ccccc3)nc3cncnc32)c1 | 2.51 µM (active) | –
O=C(CSCc1ccc(Cl)cc1)Nc1ccc2c(c1)OCCO2 | – | -20.7% [at 11.4 µM]
COCCNC(=O)c1ccc2c(c1)nc(C)n2-c1cc(OC)c(OC)c(OC)c1 | – | -9.78%
CN(C)c1ccc(-c2cc(NCc3cccnc3)ncn2)cc1 | 3.16 µM (active) | –
COc1ccc(CNc2ccnc(-c3cccc(C#N)c3)n2)c(OC)c1 | 2 µM (active) | –
Cn1c(-c2ccc3c(c2)OCO3)cnc1NCc1ccccc1 | 7.94 µM (active) | –
COCCn1nc2cc(C(=O)NCC34CC5CC(CC(C5)C3)C4)ccc2c1OC | – | -1.55% [at 2.29 µM]
CCOC(=O)c1c(NC(=O)/C=C/c2ccc3c(c2)OCO3)sc(C)c1C | – | 18%
C=CCCC(=O)Nc1nc(C)c(-c2csc(Nc3ccc(Cl)cc3)n2)s1 | 10 µM (active) | –
Cc1cc2c(nc1C)CCCN2C[C@H](O)CN1CCCc2nc(-c3ccc(Br)cc3)ccc21 | 3.98 µM (active) | –
O=C1C(Cl)=C(Nc2ccc(S(=O)(=O)Nc3ccccn3)cc2)C(=O)c2ccccc21 | – | -10.8% [at 11.4 µM]
Cc1cccc2c1OCC/C2=N\NC(=O)COc1ccccc1 | 15.8 µM (active) | –
Cc1ccc(NS(=O)(=O)c2ccccc2Cl)c2c1CC(C)(C)O2 | 0.708 µM (active) | –
COC(=O)N1CCC[C@@]2(CCN(C(c3ccccc3)c3ccccc3)C2)C1 | – | -29.5%
Cc1noc(C)c1COc1cccc(C(=O)OCC(=O)N2CC(=O)Nc3ccccc32)c1 | 4.47 µM (active) | –
CCn1c(=O)[nH]c2ccccc2c1=O | – | 5.24% [at 2.29 µM]
COc1ccccc1/C=N/NC(=O)CC(=O)Nc1ccc(Cl)c(Cl)c1 | 7.94 µM (active) | –
Cc1ccc(Nc2ccc(-n3ccnc3)nn2)cc1C | 0.0794 µM (active) | –
CNC(=O)/C(C#N)=c1\s/c(=C/C(=O)OC)c(=O)n1-c1ccccc1 | – | -3.36%
Cc1cc(=O)oc(C)c1C(=O)Nc1ccc(Cl)cn1 | – | -3.08% [at 2.29 µM]
Cc1cc2c(c(=O)o1)[C@H](O)[C@H]1O[C@@H]1C2=O | – | -24.9% [at 11.4 µM]
